Assay outcomes deposited in PubChem by several laboratories.
Phagocyt inh = inhibitors of macrophage phagocytosis, primary screen, imaging, J774A.1 cells, IgG beads | inhibition, % at 5 µM | hit rate 0.07% among 110,000 | J774A.1 macrophage IgG-bead phagocytosis | AID 1029, 2008;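 active = inhibition above the mean of the plate negative controls plus 5 SD, cut at about 13% in these data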;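 note: phagocytic index as fraction of beads internalized from green versus red external bead signal; plate controls were DMSO negative control for no effect and cytochalasin-D positive control for full effect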
HUVEC tox TNFa = cytotoxicity in TNFa-stimulated HUVEC, primary screen, cytotoxicity control for VCAM1 expression modulator project, imaging, Hoechst nuclei count. HUVEC TNFalpha-stimulated, Hoechst cell count. cell count reduction, % at 2 µM. hit rate 0.17% among 93,000;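 active = cell count reduction exceeding the screen mean by over 5 SD, scaled to untreated wells per plate, cut at about 78% in these data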;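 note: cells counted after 24 h of TNF alpha exposure following the 1 h pretreatment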
VCAM1 TNFa inh = inhibitors of TNFa-induced VCAM1 expression, primary screen, imaging, HUVEC, TNFa stimulus, immunofluorescence; AID 802, 2007; inhibition, % at 2 µM; hit rate 0.48% among 95,000; HUVEC TNFa-induced VCAM-1 immunofluorescence, high-content imaging;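 active = inhibition above the batch mean plus 3 SD, with images confirmed as a hit by eye, cut at about 37% in these data; inconclusive = inhibition above that limit but hit not confirmed in images; inactive = inhibition not above that limit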;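 note: 0% = TNF-stimulated DMSO wells and 100% = unstimulated control wells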
cytoskel mod = modifiers of F-actin cytoskeleton organization, primary screen, imaging, HUVEC, phalloidin staining, high-content imaging. HUVEC TNFa F-actin phalloidin imaging. inhibition, % at 2 µM. hit rate 0.18% among 91,000;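 active = inhibition above the batch mean plus 3 SD and confirmed as a hit by visual image inspection, cut at about 30% in these data, passing the limit was not always enough; inconclusive = above the inhibition threshold but rejected on visual inspection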
E-sel TNF inh = E-selectin induction blockers in HUVEC – imaging, immunofluorescence, high content, primary screen. HUVEC TNFa-induced E-selectin immunofluorescence. inhibition, % at 2 µM. hit rate 0.71% among 120,000. AID 1246, 2008;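 active = inhibition above the batch mean plus 3 SD, and confirmed as a hit on visual image review, cut at about 43% in these data; inconclusive = passes the inhibition cutoff but fails visual image review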;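 note: 0% = TNF-stimulated DMSO wells and 100% = unstimulated control wells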
INS promoter inh = inhibitors of insulin promoter-driven GFP, primary screen, imaging, TRM-6 cells (human fetal islet line), eGFP reporter, cell count. reporter expression induced with tamoxifen. inhibition, % at 2 µM. hit rate 0.9% among 130,000;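 active = inhibition above the mean plus 3 SD, with well images judged a real hit on visual review, cut at about 60% in these data, passing the limit was not always enough; inconclusive = inhibition over the cutoff but images rejected on review; inactive = inhibition not above the cutoff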
Active calls of the source: *; ? = inconclusive; · = no result given; [ ] = remark or other dose. Shown are actives, neighbours in structure and some others; about 1.6% of the full set was active somewhere.

SMILES | Phagocyt inh | HUVEC tox TNFa | VCAM1 TNFa inh | cytoskel mod | E-sel TNF inh | INS promoter inh
O=C(COC(=O)C1(c2ccccc2F)CCCC1)NC1CCS(=O)(=O)C1 (centres undefined) | -0.9 | 0.7 | 95.3* | 2.3 | 6.8 | 45.5
CCC(=O)Nc1cccc(C(=O)/C=C/c2cc(Br)ccc2OC)c1 | 0.2 | 5.2 | 68.8* | -23.6 | 46.2 | 94.3*
NC(=O)C1CCCN(C(=S)NCc2ccc3c(c2)OCO3)C1 (centres undefined) | · | · | · | · | · | -55.6
Cc1sc2c(c1C)c(=O)n(-c1cccc(C(F)(F)F)c1)c(=O)n2CC(=O)NCc1ccco1 | -0.2 | -20.9 | 6.3 | 0.7 | 13.0 | 68.8*
Cc1ccc(CNC(=O)C2CC(=O)N(c3ccc(OCC(=O)N4CCCC4)cc3)C2)cc1 (centres undefined) | · | -26.3 | 8.4 | 11.9 | 13.9 | 37.5
COCCCNC(=S)N1CCN(c2ccc([N+](=O)[O-])cc2)CC1 | -7.6 | · | · | · | 64.7* | ·
CCNC(=S)N1CCN(c2ccc([N+](=O)[O-])cc2)CC1 | · | -5.5 | 0.6 | -10.8 | -39.3 | ·
O=C(NC1CCCC1)c1ccc2nc[nH]c2c1 | 0.9 | 0.0 | 4.9 | -5.8 | -17.0 | -3.5
CCOc1ccc(C(=O)c2cc([N+](=O)[O-])ccc2Cl)cc1 | -5.3 | 1.0 | -13.5 | -20.7 | 5.9 | 11.6
COc1cc(NC(=O)C2CC2)c(OC)cc1NC(=O)CCC(=O)NC1CCN(Cc2ccccc2)CC1 | · | · | · | · | -1.9 | ·
Cc1cc(C)n(-c2nc3ccccc3nc2N2CCN(C(=O)c3ccc(Cl)cc3)CC2)n1 | 0.3 | · | 92.4* | 17.7 | -15.8 | 5.1
O=C(NN=C1CCN(Cc2ccccc2)CC1)c1ccccc1 | -9.7 | · | · | · | 68.4* | ·
Nn1c(CN2CCCCC2)nc2ccccc2c1=O | -1.2 | 0.0 | 13.9 | -9.3 | 50.7* | 27.3
O=C(CSc1nnc(COc2ccccc2)o1)N1CCN(c2ccccc2)CC1 | · | -0.4 | -10.2 | 7.3 | -19.9 | -55.7
COc1cc2c(cc1OC)C(C)N(C(C)=O)CC2 (centres undefined) | · | -25.7 | -1.4 | -13.9 | 21.5 | 81.0*
COc1ccc(C(=O)c2ccc(N3CCOCC3)c([N+](=O)[O-])c2)cc1 | · | · | · | · | -29.3 | 13.3
NC(=O)C1CCN(C(=O)Nc2ccccc2)CC1 | · | -27.9 | · | 16.6 | · | 46.1
NS(=O)(=O)c1ccc(CCNC(=O)CCCCCn2c(=S)[nH]c3ccc(Br)cc3c2=O)cc1 | · | · | · | · | · | -36.4
CC(C)(CO)NC(=O)CCCOc1ccc(Cl)cc1Cl | -5.3 | -29.4 | 93.4* | 31.1 | 8.4 | -47.4
Cc1cc(C)nc(NS(=O)(=O)c2ccc(NC(=O)c3cccs3)cc2)n1 | 0.2 | 13.8 | -4.0 | -8.8 | 2.0 | 21.4
CCn1cc(C(=O)C(F)(F)F)c2ccccc21 | · | 9.3 | -11.6 | 5.4 | 4.5 | -28.6
O=C(NNC(=O)C1[C@H]2CCCC[C@@H]12)NC1CCCCC1 (some centres undefined) | -3.0 | · | · | · | · | 35.7
Cc1cc(C)cc(OCCCCCNCCO)c1 | · | -2.2 | 95.8* | 11.9 | -31.1 | 16.1
O=C(c1ccccc1)c1ccc2nc[nH]c2c1 | -0.6 | -17.7 | 19.4 | -18.1 | -10.1 | 94.6*
CCCCn1nnnc1NCc1ccc(C)s1 | · | · | -5.2 | -8.6 | 7.9 | -30.2
SMILES | Phagocyt inh | HUVEC tox TNFa | VCAM1 TNFa inh | cytoskel mod | E-sel TNF inh | INS promoter inh
Cc1cc(OCCCCCNCCO)cc(C)c1Cl | -0.6 | · | · | · | -31.4 | -50.9
CC1(C)Cc2c(oc3ncn4ncnc4c23)CO1 | -0.8 | 97.4* | ? | · | · | 0.0
CCn1c(=O)cc(OCC(=O)NCc2ccco2)c2ccccc21 | -1.6 | 90.0* | ? | -58.5 | · | ·
O=C(O)C1=C(OCc2ccc(F)c(F)c2)C(=O)NCC1 | · | · | · | · | · | 38.1
Cc1ccc(CCNc2ccc3ccccc3c2)cn1 | · | -1.5 | -16.0 | -2.6 | -3.2 | 48.6
O=C(Nc1ccc(NC(=O)C2CCCCC2)nc1)c1cccs1 | · | · | · | · | · | 22.2
Cc1ccc(-n2c([O-])nc(-[n+]3ccccc3)c2C=O)cc1 | · | 29.2 | 10.5 | 37.0* | · | 20.0
CNS(=O)(=O)c1cccc(C(=O)NCC(c2cccs2)N(C)C)c1 (centres undefined) | 2.6 | -34.4 | -37.1 | -17.0 | 18.9 | 73.3*
CC(=O)/C(=C/c1ccc(N(C)C)cc1)C(=O)c1ccccc1 | 25.8*[artifact] | · | · | · | · | -6.5
COC(=O)c1ccc(COC(=O)CNS(=O)(=O)c2ccc(C)cc2)cc1 | · | · | · | · | -4.6 | 73.0*
O=[N+]([O-])c1ccccc1/C=N/Nc1nnc(-c2ccccc2)c(-c2ccccc2)n1 | -14.8 | · | · | · | · | 31.0
CCCS(=O)(=O)N1CCC(C(=O)NCCCOC)CC1 | 1.3 | -2.6 | -10.4 | 2.0 | 100.0* | ·
O=c1c2c3c(sc2nc2n1CCC2)CCC3 | -2.9 | -13.0 | 15.3 | 37.3* | 4.2 | -75.0
COc1ccc(C(=O)CSc2ccc(-c3ccccc3)nn2)cc1 | 3.8 | · | · | · | -17.3 | ·
CC(C)Oc1ccccc1C1CC(=O)Nc2cc3c(cc21)OCO3 (centres undefined) | · | 46.8 | 85.3* | -30.6 | · | -300.0
COc1cccc(NC(=S)/C(=C(\[O-])c2ccc(C)c([N+](=O)[O-])c2)[n+]2ccccc2)c1 | -3.0 | 8.8 | 7.7 | 22.0 | 1.3 | 76.9*
CN1C(=O)/C(=C/C=C2\SCCN2C)N(C)C1=S | · | · | · | · | 25.0 | 88.9*
CN(CC(=O)NCc1ccccn1)S(=O)(=O)c1ccc2ccccc2c1 | · | · | · | · | · | 0.0
CCCCS(=O)(=O)/C=C\C1C2C=CC(C2)C1S(=O)(=O)CCCC (centres undefined) | 1.8 | 49.0 | 17.4 | -29.5 | -18.1 | ·
O=C(NN=C1CCN(Cc2ccccc2)CC1)c1cc(Br)ccc1O | · | · | · | · | · | -7.1
Cc1ccccc1C(=O)O/N=C/c1c(N2CCOCC2)n(C)c2ccccc12 | 22.9*[artifact] | -6.5 | -4.0 | -0.1 | -28.8 | ·
Cc1ccc(N=Nc2c(N)nn3c(N)c(C#N)c(C)nc23)cc1 | · | · | · | · | · | 46.7
CCCCS(=O)(=O)/C=C\C=C/S(=O)(=O)CCCC | 4.3 | 28.1 | 86.3* | 28.1 | · | ·
CC(C)C(c1nnnn1Cc1ccc2c(c1)OCO2)N1CCN(C)CC1 (centres undefined) | · | -19.6 | 8.3 | -8.9 | 41.7* | -406.2
O=C1c2cccc3c([N+](=O)[O-])ccc(c23)C(=O)N1c1nccs1 | -0.3 | 28.9 | 75.8* | -16.7 | 44.4 | -57.1
O=C(c1cc(-c2ccncc2)nc2ccc(Br)cc12)N1CCN(c2ccccn2)CC1 | -0.4 | · | 100.0* | 84.4* | -17.6 | -34.5
O=C(CN(CC1CCCO1)C(=O)CCC(=O)Nc1nccs1)NCc1ccc2c(c1)OCO2 (centres undefined) | -2.0 | -38.5 | -15.9 | -4.7 | 100.0* | -41.7
COc1cc2c(cc1NC(=O)CSCC(=O)O)oc1ccccc12 | -0.7 | · | · | · | 19.1 | 7.1
O=C1c2cccc3c([N+](=O)[O-])ccc(c23)C(=O)N1c1ccc(Cl)cn1 | 1.9 | 30.2 | 68.8* | -9.7 | 37.1 | ·
COC(=O)C1=C(C)NC(=O)CC1c1ccccc1 (centres undefined) | · | · | -15.4 | -0.3 | -0.4 | 16.3
